Source: PubChem BioAssay (Tox21)
Records with an inconclusive call do not appear. Calls of active or inactive are those of the source. Unless noted, calls follow the shape of the dose curve; as a rule, active = well fitted curve in the direction sought with a large enough effect in the repeat runs; inconclusive = weak or mixed curves; inactive = no such curve, though single readings can be large; an effect the other way counts as inactive or inconclusive.

Key:
[1] = qHTS assay to identify small molecule agonists of the TGF-beta/Smad signaling pathway (AID 1346859; active = well fitted activation curve with a large enough effect in the signal ratio in the repeat runs, not every such curve was filed as active; the % refers to the signal ratio; also: series mostly up to about 77 µM)
In short: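 Dual-wavelength fluorescence (460/530 nm emission) quantified beta-lactamase expression under the Smad binding element in HEK 293T cells following 5 hr compound treatment at 37 C.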

[2] = molecular target: Thyrotropin-releasing hormone receptor (Homo sapiens) (UniProt P34981); test: qHTS assay to identify small molecule antagonists of the thyrotropin-releasing hormone receptor (TRHR) signaling pathway (AID 1346877; active = well fitted inhibition curve with a large enough effect in the repeat runs, not every such curve was filed as active; also: series mostly up to about 51 µM)
In short: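 Screening used HEK293 cells engineered with TRHR, with a brief 5 min room-temperature compound exposure preceding addition of TRH to 1 nM. The read-out was kinetic calcium-dye fluorescence, concentration-response from 15 doses in triplicate.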

[3] = molecular target: Thyrotropin-releasing hormone receptor (Homo sapiens) (UniProt P34981); test: qHTS assay to identify small molecule agonists of the thyrotropin-releasing hormone receptor (TRHR) signaling pathway (AID 1346891; calls by dose curve;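 also: HEK293 cells expressing TRHR with calcium dye readout; series mostly up to about 58 µM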)
In short: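 Kinetic fluorescence (3 min, 1 s intervals) reported intracellular calcium after compound transfer onto TRHR-Hek293 cells pre-loaded with dye for 2 h at 37 °C.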

[4] = Human pregnane X receptor (PXR) small molecule agonists, qHTS cell viability counter screen (AID 1346977); also: nearly all actives have a fitted effect of over 50% in size
In short: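 HepG2 cells stably carrying the PXR-Luc reporter are cultured with 5% charcoal-stripped FBS and treated with compounds for 24hr. CellTiter-Fluor is added at 23hr and fluorescence is read after 1hr.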

[5] = Caspase-3/7 induction in CHO-K1 cells by small molecules, qHTS cell viability counter screen (AID 1346979); also: nearly all actives have a fitted effect of over 35% in size
In short: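 Seeding: 1,500 CHO-K1 cells/well. Rest: 5hr, 37C. Treatment: compounds in DMSO, 16hr. Read: CellTiter-Fluor, 1hr, fluorescence.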

[6] = Caspase-3/7 induction in CHO-K1 cells by small molecules, qHTS assay (AID 1346980); also: nearly all actives have a fitted effect of over 15% in size
In short: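 Wild-type CHO-K1 cells exposed to compounds for 17hr at 37 C, 5% CO2. Caspase-3/7 activity then measured by Caspase-Glo 3/7 luminescence after 30min at room temperature.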

[7] = Caspase-3/7 induction in HepG2 cells by small molecules, qHTS cell viability counter screen (AID 1346981); also: series mostly up to about 92 µM; nearly all actives have a fitted effect of over 30% in size
In short: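 Multiplexed with the caspase-3/7 assay: HepG2 cells, 16 hr compound treatment, CellTiter-Fluor viability detection by fluorescence.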

[8] = molecular target: Nuclear receptor subfamily 1 group I member 2 (Homo sapiens) (UniProt O75469); test: Human pregnane X receptor (PXR) small molecule agonists, qHTS assay (AID 1346982); also: nearly all actives have a fitted effect of over 35% in size; also: potency is read from the fitted curve at half-maximal effect
In short: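 We seeded PXR-Luc HepG2 cells in assay medium containing 5% charcoal-stripped FBS, added compounds 5 hr later, incubated 24 hr, and read luminescence with ONE-Glo reagent.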

[9] = molecular target: Cytochrome P450 2D6 (Homo sapiens) (UniProt P10635); test: Cytochrome P450 Family 2 Subfamily D Member 6 (CYP2D6) small molecule antagonists: luciferase reporter qHTS assay (AID 1671196); also: nearly all actives have a fitted effect of over 50% in size; also: potency is read from the fitted curve at half-maximal effect
In short: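 Luminescence (RLU), read 20 min after detection reagent, indicated CYP2D6 conversion of proluciferin to luciferin during a 1 h NADPH-dependent reaction at room temperature.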

[10] = molecular target: Cytochrome P450 2C19 (Homo sapiens) (UniProt P33261); test: Cytochrome P450 Family 2 Subfamily C Member 19 (CYP2C19) small molecule antagonists: luciferase reporter qHTS assay (AID 1671197); also: nearly all actives have a fitted effect of over 65% in size; also: potency is read from the fitted curve at half-maximal effect
In short: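 Light output is proportional to CYP2C19 activity: proluciferin substrate is converted to luciferin, then detected by a luciferin detection reagent that also stops the 1 h, 37C NADPH-driven reaction. Ketoconazole serves as positive control.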

[11] = molecular target: Cytochrome P450 2C9 (Homo sapiens) (UniProt P11712); test: Cytochrome P450 Family 2 Subfamily C Member 9 (CYP2C9) small molecule antagonists: luciferase reporter qHTS assay (AID 1671198); also: nearly all actives have a fitted effect of over 50% in size; also: potency is read from the fitted curve at half-maximal effect
In short: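 P450-Glo proluciferin substrate with CYP2C9 enzyme; 10 min RT preincubation, then NADPH regeneration 1 h at 37C; luciferin detection reagent 20 min RT, luminescence in relative luminescence units.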

[12] = molecular target: Voltage-gated inwardly rectifying potassium channel KCNH2 (Homo sapiens) (UniProt Q12809); test: Human Ether-a-go-go-Related Gene (hERG) channel small molecule antagonists: fluorescence cell-based qHTS assay (AID 1671200);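 also: hERG-expressing U2OS cells given a thallium stimulus after FluxOR II dye loading; series mostly up to about 77 µM; nearly all actives have a fitted effect of over 50% in size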
In short: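 First, 1000 cells per well are seeded and cultured overnight at 37 C. Next, FluxOR II dye is loaded for 1 h at room temperature, protected from light. After 10 more minutes, stimulus is added and fluorescence is read.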

[13] = molecular target: Cytochrome P450 3A4 (Homo sapiens) (UniProt P08684); test: Cytochrome P450 Family 3 Subfamily A Member 4 (CYP3A4) small molecule antagonists: luciferase reporter qHTS assay (AID 1671201); also: nearly all actives have a fitted effect of over 50% in size; also: potency is read from the fitted curve at half-maximal effect
In short: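 Enzyme and proluciferin substrate are mixed with test chemicals for 10 min, then NADPH regeneration system drives turnover for 1 h at room temperature. A detection reagent halts the reaction; luminescence after 20 min gives relative activity.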

[14] = molecular target: Cytochrome P450 1A2 (Homo sapiens) (UniProt P05177); test: Cytochrome P450 Family 1 Subfamily A Member 2 (CYP1A2) small molecule antagonists: luciferase reporter qHTS assay (AID 1671199); also: nearly all actives have a fitted effect of over 50% in size; also: potency is read from the fitted curve at half-maximal effect
In short: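 CYP1A2 turnover of a luminogenic substrate was quantified after 1 h with NADPH regeneration at room temperature. Furafylline served as positive control.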

[15] = Caspase-3/7 induction in HepG2 cells by small molecules, qHTS assay (AID 1346978); also: nearly all actives have a fitted effect of over 15% in size
In short: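 Wild-type HepG2 cells, 2,000/well, settled 5 hr at 37 C and 5% CO2, then compound-treated for 17 hr; caspase-3/7 activity read by luminescent Caspase-Glo 3/7 after 30 min at room temperature.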

[16] = molecular target: Nuclear receptor subfamily 1 group I member 2 (Rattus norvegicus) (UniProt Q9R1A7); test: Rat pregnane X receptor (rPXR) activation by small molecules, qHTS assay (AID 1346983); conditions: rPXR luciferase reporter cells, One-Glo luminescence, 24 h; active compounds read high; also: nearly all actives have a fitted effect of over 20% in size
In short: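 Cell-based rPXR activation assay: rPXR cells, 2,000 per well, rested 5hr at 37 C, then exposed to compounds in DMSO for 24 hr at 37 C. Luciferase activity read by One-Glo luminescence after 30 min at room temperature.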

[17] = molecular target: Nuclear receptor subfamily 1 group I member 2 (Homo sapiens) (UniProt O75469); test: CYP3A4 induction through human pregnane X receptor (PXR) by small molecules, qHTS assay (AID 1346984); also: nearly all actives have a fitted effect of over 40% in size; also: potency is read from the fitted curve at half-maximal effect
In short: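 qHTS, concentration-response format: HepG2 DPX-2 line, PXR/CYP3A4-luc. Exposure 24 h, 37C. Substrate Luciferin-IPA 3uM final, 3 h. Detection One-Glo, 30 min RT.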

[18] = molecular target: Nuclear receptor subfamily 1 group I member 2 (Homo sapiens) (UniProt O75469); test: Human pregnane X receptor (PXR) activation by small molecules, qHTS assay (AID 1346985); also: nearly all actives have a fitted effect of over 40% in size; also: potency is read from the fitted curve at half-maximal effect
In short: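 DPX-2 cells (HepG2 co-transfected with a PXR response element and a CYP3A4-promoter luciferase construct) were seeded at 2,000 per well, rested 5 hr at 37C, then exposed to DMSO-dissolved compounds for 24 hr. Activation was read as luciferase luminescence.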
% is scaled to controls: 0 for no effect and ±100 for the full control effect.

Chain of Cytochrome P450 3A4 (Homo sapiens) (P08684 whole entry, looked up): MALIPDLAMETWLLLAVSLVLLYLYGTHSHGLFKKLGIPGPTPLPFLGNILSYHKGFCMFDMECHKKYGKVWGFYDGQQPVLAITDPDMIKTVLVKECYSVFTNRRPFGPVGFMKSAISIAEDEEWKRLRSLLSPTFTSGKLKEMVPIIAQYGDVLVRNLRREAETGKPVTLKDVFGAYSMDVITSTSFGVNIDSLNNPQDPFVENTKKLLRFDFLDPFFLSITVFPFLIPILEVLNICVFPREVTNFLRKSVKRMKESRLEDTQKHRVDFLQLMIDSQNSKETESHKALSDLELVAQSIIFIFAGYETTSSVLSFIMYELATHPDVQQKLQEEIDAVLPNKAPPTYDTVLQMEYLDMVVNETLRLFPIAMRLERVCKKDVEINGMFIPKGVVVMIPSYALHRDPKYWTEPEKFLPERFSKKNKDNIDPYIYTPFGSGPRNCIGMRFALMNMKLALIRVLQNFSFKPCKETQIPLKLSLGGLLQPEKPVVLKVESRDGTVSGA
Chain of Voltage-gated inwardly rectifying potassium channel KCNH2 (Homo sapiens) (Q12809 whole entry, looked up): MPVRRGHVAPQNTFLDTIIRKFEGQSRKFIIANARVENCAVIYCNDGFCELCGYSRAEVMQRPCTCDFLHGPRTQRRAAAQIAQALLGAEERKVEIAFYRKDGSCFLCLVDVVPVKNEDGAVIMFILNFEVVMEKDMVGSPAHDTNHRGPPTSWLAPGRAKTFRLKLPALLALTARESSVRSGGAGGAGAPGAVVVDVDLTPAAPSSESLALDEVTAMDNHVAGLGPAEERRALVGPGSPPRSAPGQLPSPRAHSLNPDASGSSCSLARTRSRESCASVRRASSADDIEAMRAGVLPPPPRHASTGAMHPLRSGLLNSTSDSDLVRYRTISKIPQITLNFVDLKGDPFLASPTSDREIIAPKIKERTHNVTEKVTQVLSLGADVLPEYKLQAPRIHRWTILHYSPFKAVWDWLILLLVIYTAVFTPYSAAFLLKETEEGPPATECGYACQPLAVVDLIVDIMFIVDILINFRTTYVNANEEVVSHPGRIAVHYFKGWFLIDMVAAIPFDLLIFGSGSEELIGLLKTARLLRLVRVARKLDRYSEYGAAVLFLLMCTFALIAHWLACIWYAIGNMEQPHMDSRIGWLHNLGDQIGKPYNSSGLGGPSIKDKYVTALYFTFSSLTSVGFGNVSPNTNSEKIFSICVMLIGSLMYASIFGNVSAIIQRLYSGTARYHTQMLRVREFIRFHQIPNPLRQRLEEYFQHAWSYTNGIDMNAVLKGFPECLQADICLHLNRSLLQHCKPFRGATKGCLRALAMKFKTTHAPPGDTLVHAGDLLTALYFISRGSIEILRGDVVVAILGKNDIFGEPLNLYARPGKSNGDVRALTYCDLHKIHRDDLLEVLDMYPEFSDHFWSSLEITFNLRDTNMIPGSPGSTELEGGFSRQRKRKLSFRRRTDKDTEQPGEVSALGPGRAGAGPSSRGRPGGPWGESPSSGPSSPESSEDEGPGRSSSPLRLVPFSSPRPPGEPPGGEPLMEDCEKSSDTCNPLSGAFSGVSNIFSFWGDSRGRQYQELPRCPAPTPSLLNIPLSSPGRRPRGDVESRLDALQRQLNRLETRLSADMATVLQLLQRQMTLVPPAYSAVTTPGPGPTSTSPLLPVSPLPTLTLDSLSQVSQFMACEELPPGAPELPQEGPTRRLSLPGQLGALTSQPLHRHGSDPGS
Chain of Thyrotropin-releasing hormone receptor (Homo sapiens) (P34981 whole entry, looked up): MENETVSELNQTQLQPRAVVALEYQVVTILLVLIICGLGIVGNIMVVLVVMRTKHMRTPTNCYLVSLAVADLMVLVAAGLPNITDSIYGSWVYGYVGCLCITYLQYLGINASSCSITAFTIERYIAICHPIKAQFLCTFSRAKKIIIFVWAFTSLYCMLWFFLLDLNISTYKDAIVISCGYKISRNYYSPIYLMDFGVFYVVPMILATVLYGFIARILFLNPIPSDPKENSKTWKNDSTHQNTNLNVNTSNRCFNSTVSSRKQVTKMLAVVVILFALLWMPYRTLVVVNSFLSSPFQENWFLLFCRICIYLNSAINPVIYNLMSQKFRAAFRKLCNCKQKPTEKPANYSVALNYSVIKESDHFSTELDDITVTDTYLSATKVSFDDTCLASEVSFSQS
Chain of Cytochrome P450 2C19 (Homo sapiens) (P33261 whole entry, looked up): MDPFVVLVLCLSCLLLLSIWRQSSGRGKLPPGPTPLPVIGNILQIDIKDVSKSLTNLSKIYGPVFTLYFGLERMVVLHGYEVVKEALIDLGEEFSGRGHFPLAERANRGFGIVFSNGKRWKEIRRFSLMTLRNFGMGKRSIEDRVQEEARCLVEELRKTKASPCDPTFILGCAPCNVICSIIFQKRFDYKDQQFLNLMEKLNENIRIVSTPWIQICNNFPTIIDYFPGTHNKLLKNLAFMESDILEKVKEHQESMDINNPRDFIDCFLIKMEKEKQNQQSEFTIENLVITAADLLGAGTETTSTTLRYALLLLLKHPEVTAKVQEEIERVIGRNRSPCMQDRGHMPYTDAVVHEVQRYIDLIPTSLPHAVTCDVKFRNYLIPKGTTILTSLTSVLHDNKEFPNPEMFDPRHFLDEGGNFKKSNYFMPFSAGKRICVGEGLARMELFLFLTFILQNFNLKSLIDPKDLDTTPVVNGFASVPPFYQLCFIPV
Chain of Cytochrome P450 1A2 (Homo sapiens) (P05177 whole entry, looked up): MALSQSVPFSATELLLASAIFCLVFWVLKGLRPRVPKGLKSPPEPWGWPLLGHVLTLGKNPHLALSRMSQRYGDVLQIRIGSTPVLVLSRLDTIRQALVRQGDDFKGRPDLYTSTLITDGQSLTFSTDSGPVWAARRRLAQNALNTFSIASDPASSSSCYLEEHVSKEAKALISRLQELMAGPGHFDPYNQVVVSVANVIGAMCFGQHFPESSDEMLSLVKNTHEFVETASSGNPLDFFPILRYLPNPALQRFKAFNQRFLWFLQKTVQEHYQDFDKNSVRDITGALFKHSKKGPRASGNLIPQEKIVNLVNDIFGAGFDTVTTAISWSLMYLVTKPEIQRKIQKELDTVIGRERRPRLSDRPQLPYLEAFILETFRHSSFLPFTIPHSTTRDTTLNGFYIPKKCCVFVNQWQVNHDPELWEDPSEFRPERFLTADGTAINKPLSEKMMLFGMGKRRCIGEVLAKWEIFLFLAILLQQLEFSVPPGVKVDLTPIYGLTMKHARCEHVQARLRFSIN
Chain of Cytochrome P450 2C9 (Homo sapiens) (P11712 whole entry, looked up): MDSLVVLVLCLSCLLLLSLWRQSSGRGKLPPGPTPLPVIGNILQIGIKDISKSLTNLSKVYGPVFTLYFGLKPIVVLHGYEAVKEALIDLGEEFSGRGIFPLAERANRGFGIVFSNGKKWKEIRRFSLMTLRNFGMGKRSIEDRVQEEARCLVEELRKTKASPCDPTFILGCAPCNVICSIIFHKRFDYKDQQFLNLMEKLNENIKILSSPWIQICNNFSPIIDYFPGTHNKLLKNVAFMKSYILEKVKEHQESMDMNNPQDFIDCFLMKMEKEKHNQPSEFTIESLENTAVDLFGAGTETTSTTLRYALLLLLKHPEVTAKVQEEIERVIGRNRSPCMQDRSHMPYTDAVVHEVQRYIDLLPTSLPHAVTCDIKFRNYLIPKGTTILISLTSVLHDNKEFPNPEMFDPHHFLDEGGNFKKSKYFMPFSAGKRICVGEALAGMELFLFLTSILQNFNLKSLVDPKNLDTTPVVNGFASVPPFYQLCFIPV
Chain of Nuclear receptor subfamily 1 group I member 2 (Rattus norvegicus) (Q9R1A7 whole entry, looked up): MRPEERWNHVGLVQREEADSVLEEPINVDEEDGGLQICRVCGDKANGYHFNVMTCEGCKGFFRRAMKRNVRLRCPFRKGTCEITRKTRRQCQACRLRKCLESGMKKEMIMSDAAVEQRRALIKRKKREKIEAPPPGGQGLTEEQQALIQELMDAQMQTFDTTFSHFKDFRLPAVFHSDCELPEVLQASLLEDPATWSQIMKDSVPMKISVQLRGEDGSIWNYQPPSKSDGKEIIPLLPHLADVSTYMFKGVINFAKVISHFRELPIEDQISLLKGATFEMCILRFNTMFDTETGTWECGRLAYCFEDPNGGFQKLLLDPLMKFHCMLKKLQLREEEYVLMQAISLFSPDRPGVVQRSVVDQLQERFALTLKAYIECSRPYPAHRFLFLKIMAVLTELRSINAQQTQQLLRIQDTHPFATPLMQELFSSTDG
Chain of Nuclear receptor subfamily 1 group I member 2 (Homo sapiens) (O75469 whole entry, looked up): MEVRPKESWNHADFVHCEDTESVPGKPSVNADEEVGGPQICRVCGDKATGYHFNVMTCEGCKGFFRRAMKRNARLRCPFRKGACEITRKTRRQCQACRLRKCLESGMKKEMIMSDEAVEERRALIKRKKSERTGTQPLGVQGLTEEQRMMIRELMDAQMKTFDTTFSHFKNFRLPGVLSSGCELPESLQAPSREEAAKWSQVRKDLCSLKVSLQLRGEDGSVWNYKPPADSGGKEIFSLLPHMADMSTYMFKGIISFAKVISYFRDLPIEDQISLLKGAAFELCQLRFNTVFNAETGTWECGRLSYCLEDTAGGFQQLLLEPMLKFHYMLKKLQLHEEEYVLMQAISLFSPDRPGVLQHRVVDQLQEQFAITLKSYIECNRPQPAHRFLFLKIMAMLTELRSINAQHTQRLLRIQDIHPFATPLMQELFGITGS
Chain of Cytochrome P450 2D6 (Homo sapiens) (P10635 whole entry, looked up): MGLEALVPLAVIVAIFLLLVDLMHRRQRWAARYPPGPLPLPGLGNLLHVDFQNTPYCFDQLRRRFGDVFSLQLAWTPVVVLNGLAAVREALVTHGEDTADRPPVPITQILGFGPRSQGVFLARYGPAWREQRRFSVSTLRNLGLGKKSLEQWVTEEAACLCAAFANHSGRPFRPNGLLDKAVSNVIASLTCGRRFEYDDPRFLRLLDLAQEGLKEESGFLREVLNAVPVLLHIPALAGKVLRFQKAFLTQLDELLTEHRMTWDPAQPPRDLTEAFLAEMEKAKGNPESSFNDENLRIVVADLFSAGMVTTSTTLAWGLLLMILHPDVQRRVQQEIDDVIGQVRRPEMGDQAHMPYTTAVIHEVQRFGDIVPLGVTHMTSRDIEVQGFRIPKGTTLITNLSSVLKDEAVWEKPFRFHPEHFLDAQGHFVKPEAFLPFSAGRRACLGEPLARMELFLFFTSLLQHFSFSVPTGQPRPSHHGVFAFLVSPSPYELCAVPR

COC(C)(OC)OC
inactive: outcome [1] | outcome [2] | outcome [3] | outcome [4] | Potency [5] | outcome [6] | outcome [7] | Potency [8] | Potency [9] | Potency [10] | Potency [11] | Potency [12] | Potency [13]

Cc1cccc(Cl)c1
inactive: outcome [1] | outcome [2] | outcome [3] | outcome [4] | Potency [5] | outcome [6] | outcome [7] | Potency [8] | Potency [9] | Potency [10] | Potency [11] | Potency [14] | Potency [12] | Potency [13]

COP(=O)(O)OP(=O)(O)OC
inactive: outcome [1] | outcome [2] | outcome [3] | outcome [4] | Potency [5] | outcome [6] | outcome [7] | Potency [8] | Potency [10] | Potency [11] | Potency [14] | Potency [12] | Potency [13]

C/C=C(\C)C(C)=O
inactive: outcome [1] | outcome [2] | outcome [3] | outcome [4] | Potency [5] | outcome [6] | outcome [7] | Potency [8] | Potency [9] | Potency [10] | Potency [11] | Potency [14] | Potency [12] | Potency [13]

CO[Si](CCCn1c(=O)n(CCC[Si](OC)(OC)OC)c(=O)n(CCC[Si](OC)(OC)OC)c1=O)(OC)OC
active: Potency [13] 17.7 µM
inactive: outcome [1] | outcome [2] | outcome [3] | outcome [4] | Potency [5] | outcome [7] | Potency [8] | Potency [10] | Potency [11] | Potency [14] | Potency [12]

C=CCN1C[C@H](C(=O)N(CCCN(C)C)C(=O)NCC)C[C@@H]2c3cccc4[nH]cc(c34)C[C@H]21
active: Potency [8] 29.8 µM | Potency [17] 12.6 µM | Potency [18] 15.8 µM | Potency [9] 2.45 µM | Potency [13] 0.977 µM
inactive: outcome [1] | outcome [2] | outcome [3] | outcome [15] | max activation [16] -1.45% | Potency [11] | Potency [14]

CC(=O)OC1CCCCC1C(C)(C)C (configuration not stated)
inactive: outcome [1] | outcome [2] | outcome [4] | outcome [15] | Potency [5] | outcome [6] | outcome [7] | Potency [8] | Potency [9] | Potency [10] | Potency [11] | Potency [14] | Potency [12] | Potency [13]

CC(C)=CCC/C(C)=C/COC=O
inactive: outcome [1] | outcome [2] | outcome [3] | outcome [4] | Potency [5] | outcome [6] | outcome [7] | Potency [8] | Potency [11] | Potency [12] | Potency [13]

CCCCOCC(C)O (configuration not stated)
inactive: outcome [1] | outcome [2] | outcome [4] | outcome [15] | Potency [5] | outcome [6] | outcome [7] | Potency [8] | Potency [9] | Potency [10] | Potency [11] | Potency [14] | Potency [12] | Potency [13]

CC(=O)CCC1=C(C)CCCC1(C)C
active: Potency [10] 35.6 µM | Potency [11] 31.7 µM | Potency [14] 39.9 µM | Potency [13] 10 µM
inactive: outcome [1] | outcome [2] | outcome [3] | outcome [4] | Potency [5] | outcome [6] | Potency [8] | Potency [9] | Potency [12]

COC(=O)/C=C\C(=O)O
inactive: outcome [1] | outcome [2] | outcome [4] | outcome [15] | Potency [5] | outcome [6] | outcome [7] | Potency [8] | Potency [9] | Potency [10] | Potency [11] | Potency [14] | Potency [12] | Potency [13]

C=CCOC(=O)CCCCCC
inactive: outcome [1] | outcome [2] | outcome [4] | outcome [15] | Potency [5] | outcome [6] | outcome [7] | Potency [8] | Potency [9] | Potency [10] | Potency [11] | Potency [14] | Potency [12] | Potency [13]

O=C(CCCl)NCCc1ccccc1
inactive: outcome [1] | outcome [2] | outcome [3] | outcome [4] | Potency [5] | outcome [6] | outcome [7] | Potency [8] | Potency [10] | Potency [11] | Potency [14] | Potency [12] | Potency [13]

Cc1ccc2c(c1)C(=O)c1ccccc1C2=O
inactive: outcome [1] | outcome [2] | outcome [4] | outcome [15] | Potency [5] | outcome [6] | outcome [7] | Potency [12]
active: Potency [8] 15.3 µM | Potency [9] 28.2 µM | Potency [10] 11.2 µM | Potency [11] 12.6 µM | Potency [14] 8.91 µM | Potency [13] 7.07 µM

O=C(O)[C@H](O)c1ccccc1
inactive: outcome [1] | outcome [2] | outcome [4] | outcome [15] | Potency [5] | outcome [6] | outcome [7] | Potency [8] | max activation [16] -3.01% | Potency [17] | Potency [18] | Potency [9] | Potency [11] | Potency [14] | Potency [12] | Potency [13]

C=CC/C=C/C
inactive: outcome [1] | outcome [2] | outcome [3] | outcome [4] | Potency [5] | outcome [6] | outcome [7] | Potency [8] | Potency [10] | Potency [11] | Potency [12] | Potency [13]

CN(C)CC/C=C1/c2ccccc2COc2ccc(CC(=O)O)cc21
inactive: outcome [1] | outcome [2] | outcome [3] | outcome [4] | outcome [6] | outcome [7] | Potency [8] | max activation [16] -3.17% | Potency [17] | Potency [18] | Potency [9] | Potency [10] | Potency [11] | Potency [14] | Potency [12] | Potency [13]

CCCCCCCCCOC(=O)c1ccccc1C(=O)OCCCCCCCCC
active: Potency [8] 19.3 µM | Potency [10] 39.8 µM | Potency [11] 39.8 µM | Potency [14] 35.5 µM | Potency [13] 7.95 µM
inactive: outcome [1] | outcome [2] | outcome [3] | outcome [4] | Potency [5] | outcome [6] | outcome [7] | Potency [12]
